{
  "source": "PubChem BioAssay (NCI)",
  "note": "About 83,000 compounds went through this panel and 20% of them were active in at least one assay; those are over-represented in the sample as a whole.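 Note: values are percent growth. 100 is the growth of untreated cells, values between 100 and 0 indicate rising inhibition; between -100 and 0 indicates cell death.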 Calls of active or inactive are those of the source.",
  "data": [
    {"system": "RPMI-8226 leukemia", "experiment": "NCI-60 one-dose screen, 48 h (100 = growth as untreated, 0 = no growth, -100 = all killed)", "details": "10 µM unless noted", "procedure": "Growth inhibition of the RPMI-8226 human tumor cell line is measured as a screen for anti-cancer activity. Cells are grown in 96 well plates and exposed to the test compound for 48 hours. Compounds are tested at a single concentration, which is 10^-5 M for most compounds. The reported endpoint is percent growth (GI% or GIPRCNT), where numbers from 0 - 100% represent growth inhibition, and numbers from -100% - 0 represent cell death. For example, a value of 40 represents 60% growth inhibition. A value of 0 means no net growth occurred over the course of the experiment. A value of -40 indicates 40% of cells at the beginning of the experiment died by the end of the experiment. A value of -100 means all cells are dead at the end of the experiment.\nNCI-60 Human Tumor Cell Lines Screen was performed using the standard one-dose NCI protocol, which is described in more detail at https://dtp.cancer.gov/discovery_development/nci-60/default.htm.\nCompounds with GIPRCNT values below 10 were considered active. Activity score was based on GIPRCNT using the following formula: […]\nScore is 0 for GIPRCNT values of 100 or above, 50 for GIPRCNT values of 0, and 100 for GIPRCNT values of -100.", "values": [
      {"smiles": "CC(=O)N1N=C(c2ccc(Cl)cc2)CC1c1c(C)nn(-c2ccccc2)c1N(C)Cc1ccccc1", "note": "(stereo not given)", "growth": "46.8% (inactive)"},
      {"smiles": "CCCCOP(=O)(OCCCC)C(C(=O)OCC)C(CC(=O)OCC)C(=O)OCC", "note": "(stereo not given)", "growth": "109% (inactive)"},
      {"smiles": "Cc1cc(C)cc(S(=O)(=O)n2ccc(-c3ccc4c(c3)CCC(C)(C)O4)n2)c1", "growth": "73.2% (inactive)"},
      {"smiles": "CCCCCCCCN(CCO)CCCCCCCC", "growth": "121% (inactive)"},
      {"smiles": "C/C=C(/C(=C/C)c1ccc(O)cc1)c1ccc(O)cc1", "growth": "18.3% (inactive)"},
      {"smiles": "N#Cc1ncc(-c2ccc(C(F)(F)F)cc2)c(NC2CCCCCC2)n1", "growth": "-5.45% (active)"},
      {"smiles": "CCOC(=O)Nc1cc(-c2ccc(C)c(NS(C)(=O)=O)c2)nn2c(C)nnc12", "growth": "-20.4% (active)"},
      {"smiles": "C[C@@H]1C[C@@H]([C@@H](CC2CC(=O)NC(=O)C2)OC(=O)CC(=O)c2ccccc2)C(=O)[C@@H](C)C1", "growth": "17.4% (inactive)"},
      {"smiles": "CC(C)=CCCC(C)c1ccc(C)c2c1OCN(CC1CCNCC1)C2", "note": "(stereo not given)", "growth": "23.7% (inactive)"},
      {"smiles": "CCC(C)C1NC(=O)C(CCNCS(=O)(=O)O)NC(=O)C(NC(=O)C(CCNCS(=O)(=O)O)NC(=O)C(NC(=O)C(CCNCS(=O)(=O)O)NC(=O)CCCCC(C)C)C(C)O)CCNC(=O)C(C(C)O)NC(=O)C(CCNCS(=O)(=O)O)NC(=O)C(CCNCS(=O)(=O)O)NC(=O)C(C(C)CC)NC1=O", "note": "(stereo not given)", "growth": "22.6% (inactive)"},
      {"smiles": "COc1ccc2ncccc2c1Cc1c(OC)ccc2ncccc12", "growth": "69.2% (inactive)"},
      {"smiles": "Oc1c(Cl)cc(Oc2cc(Cl)c(O)c(CN3CCOCC3)c2)cc1CN1CCOCC1", "growth": "91% (inactive)"},
      {"smiles": "C[N+]1(C)C2CC[C@@H]1CC(OC(=O)C(O)c1ccccc1)C2", "note": "(stereo not given in full)", "growth": "93.9% (inactive)"},
      {"smiles": "O=C(Nc1cccc(-n2cc(-c3ccncc3)c(-c3cc(O)cc(Cl)c3)n2)c1)Nc1ccc(Cl)c(Cl)c1", "growth": "-15.3% (active)"},
      {"smiles": "C/C(=C\\CCc1ccoc1)CC/C=C(\\C)CCCN1CCOCC1", "growth": "20.8% (inactive)"},
      {"smiles": "CCCCN=C(N)c1ccc(OCCSCCOc2ccc(C(N)=NCCCC)cc2)cc1", "growth": "26.2% (inactive)"},
      {"smiles": "COc1cc(/C=C/c2cc(/C=C/c3ccc(O)c(OC)c3)n(C(=O)Cc3ccccc3)n2)ccc1O", "growth": "-34.2% (active)"},
      {"smiles": "CCOc1cc(/C=C/C(=O)CC(=O)/C=C/c2ccc(OC(=O)CNCCN(CC)CC)c(OCC)c2)ccc1OC(=O)CNCCN(CC)CC", "growth": "-52.9% (active)"},
      {"smiles": "CC(=O)OC1Oc2cc(C)c(C)cc2-c2oc(=O)c(-c3ccccc3)cc21", "note": "(stereo not given)", "growth": "-18.1% (active)"},
      {"smiles": "NS(=O)(=O)c1ccc(N2CC(c3nc4ccccc4[nH]3)CC2=O)cc1", "note": "(stereo not given)", "growth": "103% (inactive)"},
      {"smiles": "CC(=O)OCC(=O)[C@@]1(O)CC[C@H]2[C@@H]3CCC4=CC(=O)CC[C@]4(C)[C@@]3(F)[C@@H](O)C[C@@]21C", "growth": "62.5% (inactive)"},
      {"smiles": "O=C1c2cccc3c([N+](=O)[O-])ccc(c23)C(=O)N1CCCCl", "growth": "-11.6% [100 µM] (active)"},
      {"smiles": "CC(=O)c1ccccc1NC(=O)C(C)(c1ccccc1)c1ccccc1", "growth": "57.3% (inactive)"},
      {"smiles": "C1CCC(C(CC2CCCCN2)C2CCCCC2)CC1", "note": "(stereo not given)", "growth": "5.39% (active)"},
      {"smiles": "CCN(CC)CCOCC[C@H]1CC[C@H]2[C@@H]3[C@H](C)Cc4cc(OS(N)(=O)=O)ccc4[C@H]3CC[C@]12C", "growth": "-56.4% (active)"},
      {"smiles": "CCN(CC)CCSc1ncnc2c1cnn2-c1ccc(S(N)(=O)=O)cc1", "growth": "98.2% (inactive)"},
      {"smiles": "COc1cccc(-c2nc(-c3ccc(N)cc3)co2)c1", "growth": "89.5% (inactive)"},
      {"smiles": "COc1ccc(N2CCN(CC(=O)N3CCN(c4nnc(-c5ccccc5)c(-c5ccccc5)n4)CC3)CC2)cc1", "growth": "1.97% (active)"},
      {"smiles": "C[C@H]1C(=O)N2c3ccccc3[C@@]3(O)C[C@@H](n4cnc5ccccc5c4=O)C(=O)N1[C@@H]23", "growth": "125% (inactive)"},
      {"smiles": "COc1ccc2c(c1)CC/C(=C\\c1ccc(OCC(=O)Nc3nc4ccccc4s3)cc1)C2=O", "growth": "85.4% (inactive)"},
      {"smiles": "O=C(N/N=C/c1cccc([N+](=O)[O-])c1)c1ccc(Br)o1", "growth": "85.9% (inactive)"},
      {"smiles": "OCCCc1n(Cc2ccc3ccccc3c2)c2ccccc2[n+]1Cc1ccc2ccccc2c1", "growth": "2.19% (active)"},
      {"smiles": "CCCCCc1c(C)[nH]c(/C=C2\\N=C(c3ccc[nH]3)C=C2Oc2ccc(Cl)cc2)c1C", "growth": "-32.8% [100 µM] (active)"},
      {"smiles": "COc1ccc2c(=O)c(OC)c(-c3cc(OC)c(OC)c(OC)c3)oc2c1", "growth": "92.6% (inactive)"},
      {"smiles": "O=[N+]([O-])c1cc([N+](=O)[O-])c(N2CCCC2)cc1NN=C(c1ccc(O)cc1)c1ccc(O)cc1", "growth": "82.2% (inactive)"},
      {"smiles": "Cc1cc(C(=O)Nc2ccc3cc(CN4CCOCC4)ccc3n2)c(C)n1-c1ccccc1", "growth": "-21% (active)"},
      {"smiles": "COc1cnc2c(c1)C(=O)c1c-2n(CCCN2CCNCC2)c(=O)c2cc(F)ccc12", "growth": "-30.9% (active)"},
      {"smiles": "COc1cc(C2CC(C3C(=O)N(C)C(=O)N(C)C3=O)=NN2c2cc(Cl)cc(Cl)c2)cc(OC)c1OC", "note": "(stereo not given)", "growth": "85.7% (inactive)"},
      {"smiles": "COc1ccc(N2CCN(CC(=O)N3CCN(c4nnc(-c5ccc(Cl)cc5)c(-c5ccc(Cl)cc5)n4)CC3)CC2)cc1", "growth": "-14.8% (active)"},
      {"smiles": "O=C1NCCc2c1noc2-c1ccccc1", "growth": "113% (inactive)"}
    ]}
  ]
}
